Bioassay records from PubChem BioAssay.
Hits are enriched below; roughly 15% of the tested compounds scored in any of these assays.
Pf growth 48h: Primary qHTS for delayed death inhibitors of the malarial parasite plastid, 48 hour incubation; P. falciparum luciferase growth in erythrocytes, 48 h; actives 5.9% (n = 310,000); Potency, µM (titrated, usually from 28.7 µM), without a hit: top-dose activity change, negative = inhibition, actives largely listed as inhibitors; also: potency is read from the fitted curve at half-maximal effect; % is scaled to controls: 0 for no effect and ±100 for the full control effect
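First compound was added to culture medium, then infected red cells at 0.1% parasitemia and 2% hematocrit (final). After incubation at 37 C under 5% CO2, luciferase detection reagent was dispensed and light output recorded.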
Sm TGR block: qHTS Assay for the Inhibitors of Schistosoma Mansoni Peroxiredoxins. Schistosoma mansoni thioredoxin glutathione reductase (TGR), Q962Y6. purified TGR, DTNB reduction, TNB absorbance 405 nm. Potency, µM (doses to about 114 µM), for inactives: at the top dose activity change, negative = inhibition, most hits filed as inhibitors. actives 3% (n = 360,000). AID 485364, 2010; also: potency is read from the fitted curve at half-maximal effect; % is scaled to controls: 0 for no effect and ±100 for the full control effect; nearly all actives have a fitted effect of over 60% in size
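TGR 20 nM + NADPH 100 uM (dispensed conc.), cpd preinc 15 min RT; start with NADPH (500 uM addition) then DTNB (15 mM addition). Kinetic TNB absorbance, 405 nm filter. Four-parameter Hill fit across titration.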
HCV inh: qHTS Assay for Inhibitors of Hepatitis C Virus (HCV); Huh7.5.1 HCVcc-Cre infection, luciferase reporter, 44 h; Potency, µM (titrated, usually from 41.8 µM), for the others: at the top dose activity change, negative = inhibition, hits mostly inhibitors; actives 3.4% (n = 340,000); AID 651820, 2012; also: potency is read from the fitted curve at half-maximal effect; % is scaled to controls: 0 for no effect and ±100 for the full control effect
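Cells seeded at 1,000/well and cultured 4 h, then compounds added followed by HCVcc-Cre virus (~0.5 moi). After 44 h further culture, luciferase substrate was added, plates held 15 min at room temperature, and luminescence read for 15 sec.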
Pf growth 96h: Primary qHTS for delayed death inhibitors of the malarial parasite plastid, 96 hour incubation; P. falciparum luciferase reporter growth, 96 h; Potency, µM (doses to about 28.7 µM), inactives show at the top dose activity change, negative = inhibition, actives largely listed as inhibitors; actives 6.9% (n = 320,000); AID 504834, 2011; also: potency is read from the fitted curve at half-maximal effect; % is scaled to controls: 0 for no effect and ±100 for the full control effect
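P. falciparum expressing integrated firefly luciferase, in erythrocytes at 2% hematocrit, 0.05% parasitemia, incubated with compounds 96 h at 37 C, 5% CO2. Growth inhibition read as loss of luminescence; two-generation exposure targets delayed-death apicoplast inhibitors.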
HCMV antiviral: qHTS Assay for inhibitors of the human cytomegalovirus (HCMV); HFF cells, HCMV-luciferase reporter, 72 h; stronger effect = lower value; activity change, negative = inhibition, % at 57.5 µM; actives 4.5% (n = 410,000); in the data active = activity change below about -60%; inconclusive = no clear call, values can overlap the other calls; inactive = above about -39%; also: % is scaled to controls: 0 for no effect and ±100 for the full control effect
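Two compound doses tested in HFFs infected with HCMV-luciferase, MOI 1 PFU/cell, 72 h at 37C. Lysate luminescence read with OneGlo; data normalized against buffer-only and 10uM Salinomycin inhibitor controls.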
SARS PLP yeast: qHTS of Yeast-based Assay for SARS-CoV PLP; S. cerevisiae expressing SARS-CoV PLpro, growth rescue; AID 485353, 2010; Potency, µM (top dose mostly 32.9 µM), without a hit: at the highest dose activity, positive = growth rescue, hits mostly activators; actives 0.19% (n = 330,000); calls by dose curve; also: potency is read from the fitted curve at half-maximal effect; 0% is about no effect; nearly all actives have a fitted effect of over 55% in size
The depositor's hits bear a star; ? = inconclusive; . = no result shown; [ ] = dose if it differs, or a comment. Unless noted, calls follow the shape of the dose curve; as a rule, active = well fitted curve in the direction sought with a large enough effect; inconclusive = small, poorly fitted or top-dose-only effect, or another doubt; inactive = no such curve, though single readings can be large; an effect the other way counts as inactive or inconclusive.

SMILES	Pf growth 48h	Sm TGR block	HCV inh	Pf growth 96h	HCMV antiviral	SARS PLP yeast
O=C(NC(=S)Nc1ccccc1Cl)c1csnn1	48.2%	22.4µM*	10.4%	57.4%	-32.4	-9.3%
Clc1ccc(Nc2c3c(nc4ncnn24)CCC3)cc1	?	6.0%	-8.6%	?	6.0	-3.4%
Cc1ccc(Sc2c(C(=O)Nc3ccc(F)cc3F)c(C(F)(F)F)nn2C)cc1	?	0.0%	-2.3%	?	-12.2	-2.5%
Cc1csc(SCC(=O)Nc2cc(C(C)(C)C)nn2-c2ccccc2)n1	7.38µM*	2.7%	?	?	-0.8	-1.7%
COc1ccc(N(CC(=O)N2CCN(Cc3ccccc3)CC2)S(C)(=O)=O)cc1	-7.1%	-0.6%	14.5%	378.9%	-10.0	5.0%
O=C(Nc1ccc(N2CCOCC2)cc1)c1cnccn1	114.6%	-13.1%	-3.7%	?	?	-12.0%
C[C@H]1COc2cccc(N3CCC[C@H]3CO)c2S(=O)(=O)N1	.	.	.	.	-12.6	.
O=C(O)c1ccc(N=N/C(=N\Nc2ccc(C(=O)O)cc2)c2ccccc2)cc1	84.3%	-17.8%	8.6%	211.5%	34.1	-1.2%
CCOc1ccc(C(Nc2cccnc2)c2cc(Cl)c3cccnc3c2O)cc1 (stereo unspecified)	?	0.316µM*	?	?	-93.5*	-5.6%
O=C1OC/C(=C(/O)c2ccc(Cl)cc2)C1=O	11.7µM*	15.8µM*	21.3%	-8.4%	-25.9	-2.7%
Cc1ccc2c(CNCc3ccc(C)o3)c(C(=O)O)n(Cc3ccccc3C)c2c1	.	-8.0%	.	.	21.0	.
COc1ccc(N2CCN(CCCNC(=O)c3cnn(-c4ccc(F)cc4)c3-n3cccc3)CC2)cc1	.	0.3%	.	.	-16.7	.
Cc1cc(F)cc(-c2cc(C(=O)NCc3ccccn3)[nH]n2)c1	.	.	.	.	-6.9	.
O=C(Nc1ccccn1)c1ccc(-c2ccccc2)cc1	118.5%	10.1%	10µM*	-76.1%	-78.3*	-12.2%
CCN(Cc1ccccc1)C(=O)C1CCN(Cc2ccc(SC)cc2)CC1	?	-1.6%	?	-29.3%	6.7	0.5%
O=C(OCC(=O)N1CCN(C(=O)c2ccco2)CC1)c1cc(S(=O)(=O)Nc2ccc(Cl)cc2)ccc1O	0.0%	44.7µM*	7.5%	45.1%	2.5	3.4%
CCCCn1c(N)c(N(CCOC)C(=O)c2cccc(-n3cnnn3)c2)c(=O)[nH]c1=O	0.2%	1.7%	-20.5%	7.0%	6.5	-2.8%
C[n+]1c2n(c3ccccc31)N=C(c1ccc(-c3ccccc3)cc1)CS2	?	14.2%	7.08µM*	?	-98.7*	-1.9%
COC(=O)[C@@]1(Cc2ccc(F)cc2)[C@H]2c3cc(C(=O)N4CCCC4)n(CCO)c3C[C@H]2CN1C(=O)c1ccccc1	3.7µM*	-29.5%	?	6.57µM*	-18.0	12.2%
COC1=C(Nc2ccccc2)C(=O)c2ccccc2C1=O	5.86µM*	-4.7%	?	1.85µM*	39.7	7.3%
CCOC(=O)CNC(=O)CSc1nnc(-c2ccco2)n1Cc1ccco1	38.9%	25.1µM*	-0.5%	8.28µM*	2.9	0.7%
CC(C)N(C)c1ncnc2c1ncn2[C@H]1CN(CCc2ccccc2)C[C@@H](CO)O1	.	.	.	.	52.9	.
O=C(NCC1CCCO1)c1cc2cc(Cl)ccc2[nH]1 (stereo unspecified)	12.8%	6.8%	-7.6%	0.6%	-0.5	-12.9%
CN(C)c1nc2c(N)ncnc2n1[C@H]1O[C@@H](CO)[C@H](O)[C@@H]1O	1.1%	-5.1%	16.1%	32.8%	-69.7*	-1.6%
CC(C)(C)OC(=O)C[C@H]1C/C=C\C[C@@H](CC(=O)N(CCO)Cc2ccccc2)C(=O)N[C@H](Cc2c[nH]c3ccccc23)COC1=O	.	.	10.6%	.	8.6	5.9%
SMILES	Pf growth 48h	Sm TGR block	HCV inh	Pf growth 96h	HCMV antiviral	SARS PLP yeast
CCOc1ccc2[nH]c3c(NCCC(C)C)ncnc3c2c1	?	-9.9%	-26.3%	?	-11.8	0.7%
O=C1CCCc2oc3c(cc(NS(=O)(=O)c4ccc5c6c(cccc46)C(=O)N5)c4ccccc43)c21	?	-4.0%	?	11.7µM*	?	-0.8%
Cc1ccc(Nc2nc(N)nc(CN3CCN(Cc4ccc5c(c4)OCO5)CC3)n2)c(C)c1	11.7µM*	4.5%	?	?	-23.0	3.0%
COC(=O)c1ccc(NC(=O)CSc2nccn2CCc2ccccc2)cc1	66.3%	3.5%	-1.2%	.	?	4.6%
CCOc1c(C(=O)CC)cc2c(C)cc(=O)oc2c1C	11.7µM*	-25.9%	?	?	9.9	3.5%
Cc1nc2ccccn2c1C(=O)CSc1cccc(Cl)c1	?	-1.9%	?	?	?	-28.7%
O=c1nc2ccccc2c2n1CC(CN1CCN(c3ccccc3F)CC1)N2 (stereo unspecified)	-7.3%	2.0%	-2.7%	13.0%	?	5.3%
CS(=O)(=O)N1CCN(c2ccc(NC(=O)c3cc4ccccc4o3)cc2)CC1	64.0%	1.7%	8.4%	88.5%	-17.5	0.8%
Cc1ccc2c(c1)C(=O)C(=O)N2Cc1ccc(OCCC(C)C)cc1	.	0.4%	.	.	-94.6*	.
COc1ccc(NC(=O)CN2C(=O)NC(C)(c3ccccc3)C2=O)c(OC)c1 (stereo unspecified)	-10.9%	3.0%	-29.0%	3.4%	20.0	0.8%
CNS(=O)(=O)c1cccc(C(=O)NCC(c2cccs2)N2CCOCC2)c1 (stereo unspecified)	-1.2%	-3.3%	-1.4%	24.2%	-15.7	3.7%
